Laboratory results published in PubChem BioAssay AID583 (Sanford-Burnham Center for Chemical Genomics, 2007).
“And” between values parts separate entries of the source, which are not always exact repeats. Equal values may be shown once. Screen size: about 140,000 compounds; about 80 (0.06%) were called active. Shown is part of a subset that was picked to be rich in actives. A number with no mark means an inactive call. No stated cut-off is given here; in the data, active means displacement above about 50%; inactive means the rest.

molecular target: Heat shock 70 kDa protein 1A (Homo sapiens) (UniProt P0DMV8); assay: small molecules displacing fluorescent ligand from Hsp70 – biochemical, fluorescence polarization, primary screen (AID 583); details: Hsp70 fluorescence polarization probe displacement, mP; at 20 µM; active compounds read high;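 further: plate controls were vehicle for no effect and reference ligand for full effect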
Sequence (P0DMV8 whole entry, looked up): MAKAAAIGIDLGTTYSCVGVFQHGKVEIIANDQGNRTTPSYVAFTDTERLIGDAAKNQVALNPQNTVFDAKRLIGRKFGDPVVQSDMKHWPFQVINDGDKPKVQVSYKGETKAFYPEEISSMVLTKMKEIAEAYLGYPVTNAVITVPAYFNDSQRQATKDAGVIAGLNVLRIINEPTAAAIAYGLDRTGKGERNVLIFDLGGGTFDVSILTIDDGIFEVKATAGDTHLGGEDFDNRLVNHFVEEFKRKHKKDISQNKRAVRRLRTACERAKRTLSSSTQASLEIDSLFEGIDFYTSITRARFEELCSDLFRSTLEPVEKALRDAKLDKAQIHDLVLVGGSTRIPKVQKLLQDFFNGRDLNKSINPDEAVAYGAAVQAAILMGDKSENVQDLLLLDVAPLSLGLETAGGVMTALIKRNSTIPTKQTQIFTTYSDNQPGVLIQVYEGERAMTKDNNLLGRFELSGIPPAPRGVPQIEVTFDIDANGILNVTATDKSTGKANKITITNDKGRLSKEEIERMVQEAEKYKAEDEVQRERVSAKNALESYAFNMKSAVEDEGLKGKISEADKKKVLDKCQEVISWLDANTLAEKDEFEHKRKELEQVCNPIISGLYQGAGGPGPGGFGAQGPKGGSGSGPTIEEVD

Compared with CC1CCCCN1c1nnc(N)s1 (stereo not drawn), CCc1nnc(SCC(=O)N2CCCc3ccccc32)nc1CC is lower in displacement: 0.6% for the first, 0.4% for the second.

First: O=C(Cn1c(=O)n(CC2CCCO2)c(=O)c2ccccc21)N1CCN(c2ccccc2)CC1 (stereo not drawn)
Second: N#Cc1c2c(c(NCCCN3CCOCC3)n3c1nc1ccccc13)CCC2
The displacement of the first is higher: 4.1% for the first, 3.4% for the second.

Going from Cc1c(O)ccc2c1oc(=O)c1ccccc12 to O=c1oc2c(O)c(O)ccc2c2c1CCC2, the displacement falls from 2.3% to 1.2%.

Compared with Nc1nnn(Cc2ccccc2)n1, Nc1nc(CSc2nc3ccccc3[nH]2)cs1 is lower in displacement: -0.8% for the first, -1.6% for the second.

Compared with CCN(CC)S(=O)(=O)c1ccc2oc(Nc3ccc4c(c3)OCCO4)nc2c1, Cc1oc(-c2ccc(Cl)cc2)nc1CN1CCCC(C(=O)NCc2ccco2)C1 (stereo not drawn) is lower in displacement: 0.7% for the first, 0.5% for the second.

First: CC(Sc1ccc2nnc(-c3ccc(F)cc3)n2n1)C(=O)O (stereo not drawn)
Second: O=C(O)c1cccc(N2C(=O)c3ccc(Br)cc3C2=O)c1
The displacement of the first is higher: -5.3% for the first, -5.6% for the second.

First: NC(=O)CN1CCOCCN(CC(N)=O)CCOCC1
Second: O=C(O)c1cccc(N2C(=O)CCC2=O)c1
The displacement of the first is lower: -5% for the first, 3.8% for the second.

Compared with O=C(NCC(O)c1ccccc1)C(=O)NC1CC1 (stereo not drawn), O=C(O)C1Nc2c(O)cccc2C2C=CCC12 (stereo not drawn) is higher in displacement: -1.2% for the first, 16.1% for the second.

Going from CCC(c1nnc(SCc2nc3ccccc3s2)n1Cc1ccccc1)N(C)C (stereo not drawn) to CN(C)CCCNc1c2c(c(C#N)c3nc4ccccc4n13)CCC2, the displacement rises from -2.1% to 3.6%.

Going from O=C1CC(c2ccccc2)c2ccc(O)cc2O1 (stereo not drawn) to Cc1cc(C)c(NC(=O)c2c(-c3ccccc3)noc2C)c(C)c1, the displacement falls from 2.6% to 1.9%.

Going from Cc1cccc(N2C(=O)NC(=O)/C(=C/c3ccc(N(C)C)c(Br)c3)C2=O)c1 to Cc1cc(NC(=O)c2ccc(-c3cccc(Cl)c3)o2)ccc1NC(=O)c1ccco1, the displacement falls from 0.9% to -0.3%.

Going from CCOc1ccc(-c2cc(OCC)c3c(C)oc(C)c3c(=[O+]CC)c2)cc1 to COc1cccc2c1NC(C(=O)O)C1CC=CC21 (stereo not drawn), the displacement rises from -5.4% to 47.8%.

Compared with O=[N+]([O-])c1ccc(C2Nc3ccc([N+](=O)[O-])cc3C3C=CCC32)cc1 (stereo not drawn), Cc1ccc2c(c1)C1C=CCC1C(C(=O)O)N2 (stereo not drawn) is higher in displacement: 0.4% for the first, 38.6% for the second.

In the case of O=C1C=CC2=C3Oc4c(ccc5cc(O)ccc45)C(c4ccccc4C(=O)O)C3C=CC2=C1 (stereo not drawn), the displacement is reported as 60.9% (active).
For O=C(O)c1cccc(N2C(=O)c3ccc4c5c(ccc(c35)C2=O)CC4)c1, the displacement was 70% (active).
CCOc1cccc(=[O+]CC)c2c(C)oc(C)c12 was tested, and the displacement was 80.7% (active).
With CCOc1cccc(=O)c2c(C)oc(C)c12 the displacement was 28% and 19.3%.
In the case of N#Cc1c2c(c(NCCCCO)n3c1nc1ccccc13)CCC2, the displacement is reported as 55% (active).
O=C(O)C1Nc2c(cccc2[N+](=O)[O-])C2C=CCC12 (stereo not drawn) was tested, and the displacement was 76.9% (active).
With O=C(O)C1Nc2ccc([N+](=O)[O-])cc2C2C=CCC12 (stereo not drawn) the displacement was 102% (active).
